B1: ENSMUSG00000061578.853|Ksr2 (ssRNA)
RNA: GGGAGUUCUACAGUCCGACGAUCGCUUCGAUAUCCGCAUGCUAAAGCAAAGAGCAAUACAGGAAAAGGUCAGGGGUGAGAUGUGUCAUUGCCACUUCCUCCAGCUAGGACCUUUGAGCAUCACAUUGUGAAGCCAUCCAGGGACUUGGGGGUUAGGUCAGAGGUAUCAAUACAUCUCCGGAAACAUCGUCACAGAUACCUAGAGGUACUUCAUUGAUCCCUUGAAAAGCAUGUCUUAAUUCUGUUAAGAUGUCAAUCAAGAUUACACAUCUCACUGCUUCACAGGCCAUCAGGGCCCCAUUCUCUCUUGCGGUCGCACUAGUGUGGAAUUCUCGGGUGUCAAGG
B2: ENSMUSG00000022095.198|Fam160b2 (ssRNA)
RNA: GGGAGUUCUACAGUCCGACGAUCGCUUCGAUAUCCGCAUGCUAUUCCUGCCCAUGCCACCUCUCGAAGCCGGGCACAGGUUGCCAGGAGGUGACAUGAAAGAGGAGGAAACUCCAUGACCUCUACAUCCCCCGCAGUCCUCCCAGCGGGGGAGGACUUCUCUGCUGCUCCGAAGAACAUCAUGCACUCCUGUGUGUGUGUGUGAGUGUGUGUGUGUGUGUGUGUGUGUGUGUGUGUGUAUGUGUGUGUAUAUGUGUGUGUGUGUGUGUAUGUGUGUGUGUGUGUGUGAGUGAGUGUGUGUGUGCUCUUGCGGUCGCACUAGUGUGGAAUUCUCGGGUGUCAAGG
B3: ENSMUSG00000022095.185|Fam160b2|225:238;240:260 (ssRNA)
RNA: GGGAGUUCUACAGUCCGACGAUCGCUUCGAUAUCCGCAUGCUAUUACCUCACAACAGGCCUGCAGUUGUUGGCUUCCCUCCUGGGCAAGGAGGAGCAGGCCAGAGCCCCUUUUGCUUCCUUUUCCUGCCCAUGCCACCUCUCGAAGCCGGGCACAGGUUGCCAGGAGGUGACAUGAAAGAGGAGGAAACUCCAUGACCUCUACAUCCCCCGCAGUCCUCCCAGCGGGGGAGGACUUCUCUGCUGCUCCGAAGAACAUCAUGCACUCCACACACACACACACACACACACACACACACACACACCUCUUGCGGUCGCACUAGUGUGGAAUUCUCGGGUGUCAAGG
B4: ENSMUSG00000022095.181|Fam160b2 (ssRNA)
RNA: GGGAGUUCUACAGUCCGACGAUCGCUUCGAUAUCCGCAUGCUAAGAGCACUCGGGCGGCGCCAGGCAUUACCUCACAACAGGCCUGCAGUUGUUGGCUUCCCUCCUGGGCAAGGAGGAGCAGGCCAGAGCCCCUUUUGCUUCCUUUUCCUGCCCAUGCCACCUCUCGAAGCCGGGCACAGGUUGCCAGGAGGUGACAUGAAAGAGGAGGAAACUCCAUGACCUCUACAUCCCCCGCAGUCCUCCCAGCGGGGGAGGACUUCUCUGCUGCUCCGAAGAACAUCAUGCACUCCUGUGUGUGUGUGCUCUUGCGGUCGCACUAGUGUGGAAUUCUCGGGUGUCAAGG
B5: ENSMUSG00000022095.187|Fam160b2|213:226;228:260 (ssRNA)
RNA: GGGAGUUCUACAGUCCGACGAUCGCUUCGAUAUCCGCAUGCUAAGGCCUGCAGUUGUUGGCUUCCCUCCUGGGCAAGGAGGAGCAGGCCAGAGCCCCUUUUGCUUCCUUUUCCUGCCCAUGCCACCUCUCGAAGCCGGGCACAGGUUGCCAGGAGGUGACAUGAAAGAGGAGGAAACUCCAUGACCUCUACAUCCCCCGCAGUCCUCCCAGCGGGGGAGGACUUCUCUGCUGCUCCGAAGAACAUCAUGCACUCCACACACACACACACACACACACACACACACACACACACACACACACACCUCUUGCGGUCGCACUAGUGUGGAAUUCUCGGGUGUCAAGG
B6: ENSMUSG00000022095.196|Fam160b2 (ssRNA)
RNA: GGGAGUUCUACAGUCCGACGAUCGCUUCGAUAUCCGCAUGCUAUUUUGCUUCCUUUUCCUGCCCAUGCCACCUCUCGAAGCCGGGCACAGGUUGCCAGGAGGUGACAUGAAAGAGGAGGAAACUCCAUGACCUCUACAUCCCCCGCAGUCCUCCCAGCGGGGGAGGACUUCUCUGCUGCUCCGAAGAACAUCAUGCACUCCUGUGUGUGUGUGUGAGUGUGUGUGUGUGUGUGUGUGUGUGUGUGUGUGUAUGUGUGUGUAUAUGUGUGUGUGUGUGUGUAUGUGUGUGUGUGUGUGUGAGUGCUCUUGCGGUCGCACUAGUGUGGAAUUCUCGGGUGUCAAGG
B7: ENSMUSG00000022095.195|Fam160b2 (ssRNA)
RNA: GGGAGUUCUACAGUCCGACGAUCGCUUCGAUAUCCGCAUGCUAAGCCCCUUUUGCUUCCUUUUCCUGCCCAUGCCACCUCUCGAAGCCGGGCACAGGUUGCCAGGAGGUGACAUGAAAGAGGAGGAAACUCCAUGACCUCUACAUCCCCCGCAGUCCUCCCAGCGGGGGAGGACUUCUCUGCUGCUCCGAAGAACAUCAUGCACUCCUGUGUGUGUGUGUGAGUGUGUGUGUGUGUGUGUGUGUGUGUGUGUGUGUAUGUGUGUGUAUAUGUGUGUGUGUGUGUGUAUGUGUGUGUGUGUGUGCUCUUGCGGUCGCACUAGUGUGGAAUUCUCGGGUGUCAAGG
B8: ENSMUSG00000022095.197|Fam160b2 (ssRNA)
RNA: GGGAGUUCUACAGUCCGACGAUCGCUUCGAUAUCCGCAUGCUAUUCCUUUUCCUGCCCAUGCCACCUCUCGAAGCCGGGCACAGGUUGCCAGGAGGUGACAUGAAAGAGGAGGAAACUCCAUGACCUCUACAUCCCCCGCAGUCCUCCCAGCGGGGGAGGACUUCUCUGCUGCUCCGAAGAACAUCAUGCACUCCUGUGUGUGUGUGUGAGUGUGUGUGUGUGUGUGUGUGUGUGUGUGUGUGUAUGUGUGUGUAUAUGUGUGUGUGUGUGUGUAUGUGUGUGUGUGUGUGUGAGUGAGUGUGCUCUUGCGGUCGCACUAGUGUGGAAUUCUCGGGUGUCAAGG
B9: ENSMUSG00000058297.304|Spock2|17:22 (ssRNA)
RNA: GGGAGUUCUACAGUCCGACGAUCGCUUCGAUAUCCGCAUGCUAAGUGAGGGCAGCCCCCACACACGUGGAAGAGGCUGGGCAGCUAGCUACUGGGGACCUUGUGCUGAGGCUUCCAGGACAAAGCCCCAGUCUGGCUCUCCCCCAGCCUCUCAGGGGCACUGGCUGGUCACAUCCACUGAGUAUUGAUCGGUUGGACUUUAGGGAAGAGCCUCCUCCUUCCCAUUCCUUUCUGCCACCCUGGAAUGGCCACCUUAAUCGUCAUCUCCUCGGGGGGAAUACGGAAAUGUCACCAAGCUCCAUAACUCUUGCGGUCGCACUAGUGUGGAAUUCUCGGGUGUCAAGG
B10: ENSMUSG00000090935.612|Synj2bp (ssRNA)
RNA: GGGAGUUCUACAGUCCGACGAUCGCUUCGAUAUCCGCAUGCUAUUUUCUGUGUGGGUGAUUUCAUUUAAUUAAUUGGACAGUCUAGCCACAGGCAACAAAUAGAAAUAGUAUUUGUAAUUAUAGUCUAUGCCAGGGACUGUCUUAAACUGAUUAGUAACACUAUGACUUACCCUGAGAUCUAAGUAUUGCUAUAAAGAGACUGAAGAGGAGAGAAUAAAGUAUUUUCCUAGGACUACAUAGUUGGUAAAAGAGAAUCAUGAUUUAAACUCUGGACUAUGGAUGGCAGUAUCAGUAAUAUUCCCCUCUUGCGGUCGCACUAGUGUGGAAUUCUCGGGUGUCAAGG
B11: ENSMUSG00000061578.450|Ksr2 (ssRNA)
RNA: GGGAGUUCUACAGUCCGACGAUCGCUUCGAUAUCCGCAUGCUACUUCUAACCUUGUACUGGGACAUCAUCUAUGUCCCCAUCCCCAGAGCUGAAUUAGAGACACCAAGUAGCCUCUUGGGUUGUUUUGUGGGGUGUUCCCCUUGCUGGUCAAAGGAGUGGAAAGCCACCUUGCUGUAAAUGCUCUUGUUUUCUGUAGCAAUCUUGAACUCUUUUUUUUUUUUGUUCGUUUGUUUGUUUGUUUGUUUGUUUGUUUUUUCAAGACAGGGUUUUUCUGUAUAGCCCUGGCUGUCCUGGAACUCAUUCUCUUGCGGUCGCACUAGUGUGGAAUUCUCGGGUGUCAAGG
B12: ENSMUSG00000043670.112|Diras1 (ssRNA)
RNA: GGGAGUUCUACAGUCCGACGAUCGCUUCGAUAUCCGCAUGCUACCGUGACCUCUGACCUGUGGCCUUCCCUGGGUCCAGAACACCCCUGUCCUCUCCUGUCUGCACACCAGGGUGGAUGGGCCCGAGGGCUGGGCCUCAGGCACCAGGCAAUAAACACAGGGCCUGCAGCAAUGCCCUGGCCACCCCGAGUACCACCUCUGGAAUAGCAGACGCCCACAGCACAAGCCCAGGACUGUCCCUUCAGGGGAGGCACACUGGAACCCUGAACUUGGAGUGUGGAGUGGCUGCCUGGACACUGCCCACUCUUGCGGUCGCACUAGUGUGGAAUUCUCGGGUGUCAAGG
B13: ENSMUSG00000090935.544|Synj2bp (ssRNA)
RNA: GGGAGUUCUACAGUCCGACGAUCGCUUCGAUAUCCGCAUGCUAUUGUUGAUCUAAAUAAAAAAUAUCAUUGGUAGAAGUUUUACUUUGGUUGAUAAGGAUUCUGAUAACAUUUGGGUCUCCUUAGGAAAGAAACACUUAACUAAAACAUUUAAGUUUUAGGCAAAUACUGUAAUAUUUCACUCUUAGUUAUAUGAAAACUAAAUGAGAUGUUGAGAAUCUAUAUAGAUUAUUCAAAUUUUAUGUUUCUUAUAGACUGACUCAAAUAUUCCUACCACCUUAAAAUUAUAUAUGAUGCACCUACCCUCUUGCGGUCGCACUAGUGUGGAAUUCUCGGGUGUCAAGG

In all, about 9,900 sequences were measured (“r (bound/input frequency ratio)”: median about 0.7, highest 2% from about 6.5 on). The entries come from a sample that favours the highest values as a whole.

TDP-43, sequence (Q13148 whole entry): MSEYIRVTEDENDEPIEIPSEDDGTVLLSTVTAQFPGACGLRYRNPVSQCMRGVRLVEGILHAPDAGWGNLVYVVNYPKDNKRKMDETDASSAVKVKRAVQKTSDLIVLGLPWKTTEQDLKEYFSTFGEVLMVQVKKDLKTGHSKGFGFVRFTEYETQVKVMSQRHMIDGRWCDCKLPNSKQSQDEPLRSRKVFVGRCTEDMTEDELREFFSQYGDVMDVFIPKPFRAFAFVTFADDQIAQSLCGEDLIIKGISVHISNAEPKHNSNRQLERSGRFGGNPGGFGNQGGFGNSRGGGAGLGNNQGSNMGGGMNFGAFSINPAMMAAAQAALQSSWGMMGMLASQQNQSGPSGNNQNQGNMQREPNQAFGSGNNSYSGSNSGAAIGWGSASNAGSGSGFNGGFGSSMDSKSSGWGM

The assay concerns the target TDP-43 (Homo sapiens, UniProt Q13148 1-414). Briefly: RNA Bind-n-Seq with designed 260-mer pool; 25 mM Tris-HCl, 150 mM KCl, 3 mM MgCl2, BSA (printed 500 mg/mL), 20 units/mL SUPERase IN; pH not stated; 500 nM RNA pool, 1 h, 4 C; TDP-43 5, 50, 500 nM; high values mean tight binding. The following applies: protein: recombinant; tags: SBP (GST cleaved off with PreScission; pGEX-GST-SBP). A digest of the protocol:
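Recombinant SBP-tagged TDP-43 at 5, 50 or 500 nM was captured on streptavidin beads, then incubated 1 h at 4 °C with 500 nM of an in vitro-transcribed 260-nt 3′ UTR oligo pool in 25 mM Tris-HCl, 150 mM KCl, 3 mM MgCl2, BSA and SUPERase IN. Bound RNA was washed, eluted with biotin, reverse transcribed, PCR-amplified and sequenced. Binding is R, each oligo's mapped-read-normalized abundance in the bound sample divided by its abundance in input. Duplicates used two independent protein batches.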
In the case of B1, the binding signal is 0.223 R (bound/input frequency ratio).
Then B2, with 10 R (bound/input frequency ratio); and B3, with 2.7 R (bound/input frequency ratio).
As to B4, the binding signal was 0.283 R (bound/input frequency ratio).
As for B5, the binding signal is 1.89 R (bound/input frequency ratio).
As for B6, the binding signal was 6.8 R (bound/input frequency ratio).
Take B7: the binding signal is 9.34 R (bound/input frequency ratio).
For the molecule B8, the binding signal was 6.5 R (bound/input frequency ratio).
On to B9, for which the binding signal is 0.535 R (bound/input frequency ratio).
On to B10, for which the binding signal is 0.0897 R (bound/input frequency ratio).
Then B11, with 2.73 R (bound/input frequency ratio); and B12, with 0.898 R (bound/input frequency ratio).
For B13 the value was 0.0172 R (bound/input frequency ratio).

Source of the values: paper PMC12864922, “TDP-43 directly inhibits mRNA accumulation in neurites through modulation of mRNA stability”.
